Sampled rows, rich in hits. Any-hit rate of the full collection: about 3.1%.
Tau fibril ThT – qHTS for Inhibitors of Tau Fibril Formation, Thioflavin T Binding | Microtubule-associated protein tau (Homo sapiens), P10636 | recombinant tau K18 P301L, heparin-induced fibrillization, ThT fluorescence | Potency, µM (series often up to 57.4 µM), actives largely listed as inhibitors | hit rate 2.1% among 270,000; note: nearly all actives have a fitted effect of over 55% in size
Target sequence (P10636 561-689 P618L limits assumed): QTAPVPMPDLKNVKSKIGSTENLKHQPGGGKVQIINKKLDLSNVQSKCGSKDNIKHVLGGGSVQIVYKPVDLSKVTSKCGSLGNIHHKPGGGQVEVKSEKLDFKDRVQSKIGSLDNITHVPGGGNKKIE
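ThT emission at 510 nm, taken 1 hr after adding 30 uM dye, quantifies aggregates formed when 20 uM heparin acts on human tau K18 P301L for 6 hr at 37 C.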
Tau FP inhib – qHTS for Inhibitors of Tau Fibril Formation, Fluorescence Polarization | K18 P301L tau heparin fibrillization, Alexa594 FP, 6 h | hit rate 0.39% among 280,000 | Potency, µM (highest dose often 57.7 µM), most hits filed as inhibitors; note: nearly all actives have a fitted effect of over 55% in size
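K18 P301L tau (15 uM unlabeled/0.24 uM Alexa 594-labeled, final) + compound + heparin 20 uM final; 100 mM NaOAc pH 7; 6 hr 37 C; ThT 30 uM final added, 1 hr RT; FP ex 555/em 632 nm.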
Tau fluor counter – Counterscreen qHTS for Inhibitors of Tau Fibril Formation, Fluorescence Polarization; tau K18 P301L Alexa594 fluorescence, heparin fibrillization; Potency, µM (top dose mostly 57.7 µM); hit rate 0.93% among 280,000; note: nearly all actives have a fitted effect of over 55% in size
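Human tau K18 P301L (15 uM unlabeled, 0.24 uM Alexa 594-labeled) in 100 mM sodium acetate pH 7 with 20 uM heparin, 6 hr at 37 C. ThT 30 uM added, 1 hr ambient; Alexa 594 FP and total fluorescence read at 555/632 nm.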
TexasRed fluor – Total Fluorescence Counterscreen for Inhibitors of the Interaction of Thyroid Hormone Receptor and Steroid Receptor Coregulator 2; TRb/SRC2 Texas Red total fluorescence interference; Potency, µM (series often up to 106 µM); hit rate 0.29% among 280,000; active = well fitted curve in either direction with a large enough effect; inconclusive = small, poorly fitted or top-dose-only effect
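Flags fluorescent or light-absorbing compounds by total fluorescence, S + 2P, at 555 nm excitation and 632 nm emission. Mixture: 20 nM Texas Red SRC2 peptide, 0.6 uM human TRb LBD, 1 uM T3, 5% DMSO; compound exposure 5 h at ambient temperature.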
TRb-SRC2 inh – qHTS for Inhibitors of the Interaction of Thyroid Hormone Receptor and Steroid Receptor Coregulator 2; Potency, µM (series often up to 106 µM), usual class: inhibitors; Thyroid hormone receptor beta (Homo sapiens), P10828; TRbeta-SRC2 peptide binding, fluorescence polarization; receptor liganded with 1 µM T3; hit rate 0.065% among 280,000; note: nearly all actives have a fitted effect of over 50% in size
Target sequence (P10828 whole entry, looked up): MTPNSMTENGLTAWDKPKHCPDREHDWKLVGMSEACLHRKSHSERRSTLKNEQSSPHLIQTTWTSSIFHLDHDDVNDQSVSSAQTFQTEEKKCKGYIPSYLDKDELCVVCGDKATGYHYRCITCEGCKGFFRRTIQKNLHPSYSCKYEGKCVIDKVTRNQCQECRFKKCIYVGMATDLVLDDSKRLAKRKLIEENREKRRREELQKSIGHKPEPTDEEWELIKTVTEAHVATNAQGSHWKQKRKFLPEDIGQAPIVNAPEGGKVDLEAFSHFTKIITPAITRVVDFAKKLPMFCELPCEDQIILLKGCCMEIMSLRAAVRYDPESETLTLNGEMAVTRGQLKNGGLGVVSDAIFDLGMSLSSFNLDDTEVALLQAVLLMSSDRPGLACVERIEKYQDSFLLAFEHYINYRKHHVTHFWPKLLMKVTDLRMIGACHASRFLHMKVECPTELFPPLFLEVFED
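Polarization signal, normalized between peptide-alone and full complex controls, measured compound effects on T3-liganded human TRb LBD (0.6 uM) binding 20 nM Texas Red SRC2 peptide after 5 hr.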
Of the large screens only hits and unclear results are named; the others gave an inactive call; [ ] = another dose, or the depositor's remark. Unless noted, calls come from the whole dose curve; as a rule, active = well fitted curve in the direction sought with a large enough effect; inconclusive = small, poorly fitted or top-dose-only effect, or another doubt; inactive = no such curve, though single readings can be large; an effect the other way counts as inactive or inconclusive.

Cc1ccc(NC(=S)NC(=O)/C=C/c2ccco2)c(O)c1	Tau fibril ThT inconclusive
CC(=O)C1=C(O)C(=O)N(CCCn2ccnc2)C1c1ccc(C)cc1 (stereo unspecified)	none
Cc1cc(C)c(C)c(C(=O)c2ccccc2C(=O)O)c1C	none
O=C1NC(c2ccccn2)Nc2sc3c(c21)CCC3 (stereo unspecified)	Tau fibril ThT 20µM, Tau FP inhib inconclusive
COc1cccc(/C=C2\SC(=S)NC2=O)c1OS(=O)(=O)c1ccc(NC(C)=O)cc1	Tau fibril ThT inconclusive
Oc1c(/C=C/C=C/C=Nc2ccccc2)sc(=S)n1Cc1ccccc1	Tau fibril ThT 1.78µM, Tau FP inhib inconclusive, Tau fluor counter inconclusive
O=[N+]([O-])c1ccc(Nc2c3ccccc3nc3ccccc23)cc1	Tau fibril ThT 10µM, Tau FP inhib inconclusive, Tau fluor counter 11µM[quencher]
O=[N+]([O-])c1ccc(-c2ccc(/C=N/c3c(-c4ccco4)nc4ccccn34)o2)c(Cl)c1	Tau fibril ThT 2µM
CC1=NN(c2ccccc2)C(=O)/C1=C\C=C\c1ccccc1	Tau fibril ThT 28.2µM, Tau FP inhib inconclusive, Tau fluor counter inconclusive
CC(C)Cn1c(=O)c2ccccc2n2c(CCC(=O)Nc3ccc(F)c(F)c3)nnc12	Tau FP inhib inconclusive
C=C(C)C(=O)c1cccs1	none
Nc1nc(-c2ccc(Br)s2)c(Br)s1	Tau fibril ThT inconclusive, Tau fluor counter 14µM[quencher]
Cc1nc(Nc2ccc(Cl)cc2Cl)sc1C(=O)Nc1ccccc1	Tau fibril ThT inconclusive, Tau fluor counter inconclusive
CCC(=O)Nc1ccc(/C=C(\C(C)=O)C(=O)c2ccccc2)cc1	none
Cc1cc(/C=C2\SC(=S)N(C)C2=O)c(C)n1-c1cccc(O)c1	Tau fibril ThT 7.9µM, Tau fluor counter 10µM[quencher]
Cc1cccc(Nc2nnc(-c3ccc(C)c(S(=O)(=O)N4CCOCC4)c3)c3ccccc23)c1	none
CCn1ccc2cc(S(=O)(=O)N3CCCN(C(=O)Nc4ccc(C)cc4)CC3)ccc21	none
O=[N+]([O-])c1ccc(Cl)c(-c2ccc(/C=N/c3c(-c4ccco4)nc4ccccn34)o2)c1	Tau fibril ThT inconclusive
CCN1/C(=C\c2ccc3cc(C)ccc3[n+]2CC)Sc2cc(C)c(C)cc21	Tau fibril ThT 7.94µM, Tau FP inhib inconclusive, Tau fluor counter inconclusive
O=C(O)c1ccc(/C=C2\SC(=S)N(Nc3ccccc3)C2=O)cc1	Tau fibril ThT inconclusive, Tau fluor counter inconclusive
COc1ccc2c(c1)OC/C(=C/c1ccc(OC)c(OC)c1)C2=O	Tau fibril ThT 11µM, Tau fluor counter inconclusive
Fc1cccc2sc(Nc3nc4cc5c(cc4s3)OCCO5)nc12	Tau fibril ThT inconclusive, Tau fluor counter 14.1µM[quencher]
Fc1ccc(N=C2NN=C(c3cc(F)ccc3F)CS2)cc1	Tau fibril ThT 12.6µM, Tau FP inhib inconclusive, Tau fluor counter inconclusive, TexasRed fluor inconclusive
COc1ccccc1NC(=O)c1c(Nc2ccccc2F)sc(C(=O)Nc2cccc(Cl)c2)c1N	Tau FP inhib inconclusive, Tau fluor counter inconclusive
Cc1ccc2cccc(NC(=O)C(C)(C)Oc3ccc(Br)cc3)c2n1	Tau FP inhib inconclusive
O=C(CCn1c(=O)[nH]c2ccsc2c1=O)Nc1ccc(F)c(F)c1	none
O=C(N/N=C/c1cccc([N+](=O)[O-])c1)C1COc2ccccc2O1 (stereo unspecified)	none
Cc1ccc([N+](=O)[O-])cc1NC(=S)NC(=O)C(C)(C)C	none
CCc1ccc(NC(=O)C(Cc2ccccc2)NS(=O)(=O)c2ccc3c(c2)c(=O)n(C)c(=O)n3C)cc1 (stereo unspecified)	Tau fluor counter inconclusive
CC(=O)OC1CC[C@@]2(C)C3=CC(=O)[C@]4(C)C(CC5OC6(OCC(C)CC6Br)C(C)C54)C3CC[C@H]2C1 (stereo partly specified)	TexasRed fluor inconclusive
O=C1NN(c2ccccc2)C(=O)/C1=C\c1cccc(OC(=O)c2cccs2)c1	Tau fibril ThT 16µM, Tau FP inhib inconclusive
O=C(NC(Cc1c[nH]c2ccccc12)C(=O)O)c1cccs1 (stereo unspecified)	none
O=C(O)c1ccccc1Nc1ccccc1C(=O)O	none
COC(=O)c1cc2sc(C)cc2n1Cc1nc(-c2ccc(C)cc2)oc1C	Tau fibril ThT inconclusive, Tau fluor counter inconclusive, TexasRed fluor 89µM[quencher]
Cc1cc(O)c(C(C)C)cc1N=Nc1ccccc1C(=O)O	Tau fibril ThT 6.31µM
O=C(N/N=C/c1ccc(OCc2ccc(F)cc2)cc1)c1ccccc1	none
O=C(Nc1cccc(Cl)c1)Nc1cc(S(=O)(=O)N2CCOCC2)ccc1N1CCCC1	Tau fluor counter 14µM[quencher]
COc1ccc2[nH]c(C)c(CCN(Cc3cccs3)C(=S)Nc3ccccc3)c2c1	Tau fibril ThT inconclusive, Tau fluor counter inconclusive
Fc1cccc(NC(=S)NCCc2ccccc2)c1	Tau FP inhib inconclusive, Tau fluor counter inconclusive
COc1ccccc1N1CCN(c2ccc([N+](=O)[O-])cc2Cl)CC1	Tau fibril ThT 8.9µM, Tau fluor counter inconclusive
Cc1cccc2cc3c(N)c(C(=O)Nc4ccc(N5CCOCC5)cc4)sc3nc12	Tau fibril ThT 2.82µM, Tau fluor counter 11.2µM[quencher]
Cc1cc(=O)c2c(O)c3c(O)cc(=O)c4c3c3c(cc(O)c1c23)C(C)(C)C=4O	Tau fibril ThT 8.91µM, Tau fluor counter inconclusive, TexasRed fluor inconclusive
O=C1/C(=C/c2ccc(C(=O)O)cc2)CCC/C1=C\c1ccc(C(=O)O)cc1	Tau fibril ThT 10µM, Tau FP inhib inconclusive
CCCn1c(NCc2ccccc2C)nc2ccccc21	none
CN1CCN(C(=S)c2ccc(-c3cccc(Cl)c3Cl)o2)CC1	Tau fibril ThT 14.1µM
Cc1ccc(NC(=O)C2CC(=O)N(Cc3ccco3)C2)cc1 (stereo unspecified)	Tau FP inhib inconclusive
CCOC(=O)C1=C(C)NC2=C(C(=O)c3ccccc32)C1c1ccc([N+](=O)[O-])o1 (stereo unspecified)	Tau fibril ThT inconclusive, Tau fluor counter inconclusive
O=C(Nn1c(O)c(C=C2N=c3ccccc3=N2)sc1=S)c1ccccc1Cl	Tau fibril ThT 11.2µM, Tau FP inhib inconclusive, Tau fluor counter 17.8µM[quencher]
O=C(NC(Cc1c[nH]c2ccccc12)C(=O)Nc1ccc(OC(F)(F)F)cc1)c1cccs1 (stereo unspecified)	Tau FP inhib inconclusive, Tau fluor counter 7.9µM[quencher]
COc1cc(NC(=O)CCCN2C(=O)CCn3nc(-c4cn(C)c5ccccc45)cc32)cc(OC)c1	Tau fibril ThT inconclusive, Tau fluor counter inconclusive
CCOc1ccc(Br)cc1C1C(C(=O)OC)=C(C)NC2=C1C(=O)c1ccccc12 (stereo unspecified)	Tau fibril ThT 10µM, Tau fluor counter 7.9µM[quencher]
CCN1C(=O)[C@@H]2[C@H]3C(=CC[C@@H]2C1=O)C1(OCCCO1)[C@H]1O[C@@H]1[C@H]3O	Tau fibril ThT 2.8µM, Tau FP inhib inconclusive, Tau fluor counter inconclusive
O=C(/C=C/c1ccccc1Cl)c1ccccc(=O)c1O	Tau fibril ThT 14µM, Tau FP inhib inconclusive
